Screening results from PubChem BioAssay.
A selection: hits, their analogues and other compounds. The true share with any hit is near 6.2%.
HT1080 IDH1KD tx: toxicity to HT-1080 IDH1 knockdown cells (counter line). HT-1080 IDH1 knockdown viability, ATP luminescence, 48 h. Potency, µM (doses to about 46.1 µM), for inactives: at the highest dose activity, negative = toxicity, actives largely listed as cytotoxic. 2% of 360,000 active. AID 686971;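 note: 0% = DMSO wells and -100% = cell-free medium wells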
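CellTiter-Glo luminescence after 48 h compound exposure at 37 degrees C of IDH1-knockdown HT-1080 cells in 5% FBS RPMI. %Activity scaled between DMSO wells and cell-free media wells, with curves fitted and assigned curve classes.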
S2 tox: cell viability loss in ATXN counter-screen; S2 cells (HEK-293 line with an ATXN2-luciferase reporter) viability, CellTiter-Fluor protease fluorescence, 24 h; Potency, µM (series often up to 56.7 µM), hits mostly cytotoxic; 0.49% of 400,000 active; AID 651635; note: nearly all actives have a fitted effect of over 40% in size
ATXN2 expr inh: reduces ATXN2 reporter expression in HEK-293 cells; HEK-293 ATXN2-luciferase reporter, luminescence, 24 h; Potency, µM (doses to about 57 µM), for the others: top-dose activity change, negative = inhibition, most hits filed as inhibitors; 0.72% of 360,000 active; note: % is set by controls: 0 for no effect and ±100 for the full control effect; nearly all actives have a fitted effect of over 55% in size
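qHTS (up to 57 uM final) was run with 24 h compound exposure of reporter cells at 37 °C. Each well was multiplexed: SteadyGlo luminescence measured ATXN2-luciferase expression after a fluorogenic Gly-Phe-AFC viability readout (25 uM final).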
HT1080-NT tox: kills 2HG-producing HT-1080-NT fibrosarcoma cells; HT-1080-NT fibrosarcoma viability, CellTiter-Glo ATP luminescence, 48 h; AID 686970; Potency, µM (doses to about 46.1 µM), without a hit: at the highest dose activity, negative = less viability, usual class: cytotoxic; 1.6% of 360,000 active;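 note: NT is the 2HG producing partner of a matched IDH1 knockdown line; 0% = DMSO-treated cells and -100% = media-only wells without cells; nearly all actives have a fitted effect of over 55% in size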
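Viability of the 2HG-overproducing fibrosarcoma line after 48 hours of compound exposure at 37 degrees C was determined by luminescence with CellTiter-Glo, and concentration-effect curves were then fitted and categorized.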
KB-V1 cytotox: KB-V1 MDR subline cytotoxicity | 3.4% of 400,000 active | Potency, µM (doses to about 46.1 µM), usual class: cytotoxic | KB-V1 MDR cells viability, CellTiter-Glo, 72 h; note: % is set by controls: 0 for no effect and ±100 for the full control effect; nearly all actives have a fitted effect of over 60% in size
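Potencies derive from concentration-effect curves fitted to normalized luminescence (CellTiter-Glo) of KB-V1 cells treated for 72 h at 37 degrees C in phenol-red-free DMEM containing 10% FBS.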
KB-3-1 tox: KB-3-1 parental cell cytotoxicity | KB-3-1 viability, CellTiter-Glo ATP luminescence, 72 h | Potency, µM (top dose mostly 46.1 µM), hits mostly cytotoxic | 1.4% of 400,000 active; note: % is set by controls: 0 for no effect and ±100 for the full control effect; nearly all actives have a fitted effect of over 60% in size
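Viability of parental KB-3-1 cells, measured by CellTiter-Glo luminescence, followed a 72 h incubation at 37 °C with pinned compounds in phenol-red-free DMEM containing 10% FBS.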
* hit, by the source's call; i = inactive; ? = inconclusive; · = not tested or not shown. Calls come from the whole dose curve; as a rule, active = well fitted curve in the direction sought with a large enough effect; inconclusive = small, poorly fitted or top-dose-only effect, or another doubt; inactive = no such curve, though single readings can be large; an effect the other way counts as inactive or inconclusive. Potency is the fitted concentration of half-maximal effect.

SMILES	HT1080 IDH1KD tx	S2 tox	ATXN2 expr inh	HT1080-NT tox	KB-V1 cytotox	KB-3-1 tox
N#C/C(=C\c1cccc(Br)c1)C(=O)N1CCCCC1	16µM*	i	-3%	23µM*	?	?
CC(C)N1CCC1(C)C(=O)Nc1ccc2cn[nH]c2c1 (centres undefined)	1%	i	6%	16%	i	i
CN(C)C=Nc1ncc2c3ccccc3n(CCN(C)C)c2c1C#N	-10%	i	?	-9%	?	?
CCOc1ccc(NC(=O)Nc2cccc(C(=O)O)c2)cc1	?	i	1µM*	?	?	i
COc1ccc2c(CNCc3ccco3)c(C(=O)O)n(Cc3ccccc3)c2c1	·	?	-15%	·	i	?
CC1CN(c2nc3ccccc3nc2SCC(=O)Nc2cccc(C(F)(F)F)c2)CC(C)O1 (centres undefined)	-17%	?	?	?	i	23µM*
Cc1ccc(N2CCN(C(=O)c3cnn(-c4ccc(C)c(C)c4)c3C3CCNCC3)CC2)c(C)c1	·	i	?	·	i	?
Cc1c(Cl)c([N+](=O)[O-])nn1CCCC(=O)Nc1cccnc1	-3%	i	·	0%	?	i
O=C(N/N=C/c1cn(-c2ccccc2)nc1-c1cc2ccccc2o1)c1ccccc1Br	12µM*	i	53%	?	?	?
CC1Cc2ccccc2N1C(=S)Nc1ccc(S(N)(=O)=O)cc1 (centres undefined)	-2%	i	-11%	-3%	18µM*	?
Cn1c(COc2ccc(Br)cc2)nnc1SC1CCc2ccccc2C1=O (centres undefined)	-19%	i	-20%	-16%	16µM*	?
O=C(c1ccc2ccccc2c1)N1CCN(c2ccc(O)cc2)CC1	-11%	i	-29%	-8%	23µM*	i
Cc1c(NS(=O)(=O)c2ccc(N(C)C3CCCCC3)c([N+](=O)[O-])c2)c(=O)n(-c2ccccc2)n1C	-1%	i	-8%	-4%	15µM*	?
COc1cccc(N(CC(=O)Nc2ccccc2C(=O)N2CCCC2)S(C)(=O)=O)c1	22%	i	-17%	18%	i	i
N#C/C(=C/c1ccc(N2CCCCC2)o1)C(=O)Nc1ccc2ccccc2c1	?	i	·	-4%	?	i
Cc1ccc(OCC(=O)NNc2c3ccccc3nc3ccccc23)cc1	-26%	?	?	-23%	18µM*	i
Cc1ccc(-n2nnnc2SCc2nnc(-c3ccccc3Br)o2)cc1	-8%	i	17%	0%	16µM*	i
Cc1ccc(-c2noc(CCC(=O)NCCN3CCN(Cc4ccccc4)CC3)n2)cc1	-9%	i	-24%	-10%	16µM*	?
O=C(Cc1ccc(-c2ccccc2)cc1)NNC(=S)NCc1ccco1	-8%	i	-6%	-14%	8.2µM*	i
COCCn1c(C)cc(O)c(C(c2ccccc2)N2CCN(c3ccccc3F)CC2)c1=O (centres undefined)	·	·	·	·	i	i
N=c1ccn(Cc2cccc(F)c2)cc1	-22%	i	-23%	?	i	23µM*
NC(Cc1ccc(Cl)cc1)c1csc(Nc2cc(Oc3ccccc3)ncn2)n1 (centres undefined)	18µM*	·	-21%	18µM*	?	?
CCCCCCNC(=O)c1cn(CC)c2cc(N3CCN(C)CC3)c(F)cc2c1=O	?	?	?	16µM*	i	i
C/C(=N\NC(=O)Cn1nc(C)c(Br)c1C)c1cccs1	-2%	i	-11%	4%	15µM*	i
O=C(CN1C(=O)COc2ccc(S(=O)(=O)N3CCCC3)cc21)N1CCN(c2ccccc2F)CC1	·	?	7%	·	i	i
